Assay results taken from PubChem BioAssay AID652257 (The Scripps Research Institute Molecular Screening Center, 2013).
In all, about 370,000 compounds went through this assay and about 4,800 (1.3%) were called active.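 The calls were made as follows: active = inhibition above about 21% made by adding two undisclosed values (limit read from the data); inactive = the rest.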 Many of the other results were omitted from the sample, so actives are more common in it than they were.

What follows are compounds tested against Protein arginine N-methyltransferase 1 (Homo sapiens) (UniProt Q99873) (assay: human PRMT1 activity-probe blockers – biochemical, fluorescence polarization, primary screen (AID 652257)). Conditions: recombinant PRMT1, activity-based probe fluorescence polarization; at 2.79 µM; stronger effect = higher value.
Chain of Protein arginine N-methyltransferase 1 (Homo sapiens) (Q99873 whole entry, looked up): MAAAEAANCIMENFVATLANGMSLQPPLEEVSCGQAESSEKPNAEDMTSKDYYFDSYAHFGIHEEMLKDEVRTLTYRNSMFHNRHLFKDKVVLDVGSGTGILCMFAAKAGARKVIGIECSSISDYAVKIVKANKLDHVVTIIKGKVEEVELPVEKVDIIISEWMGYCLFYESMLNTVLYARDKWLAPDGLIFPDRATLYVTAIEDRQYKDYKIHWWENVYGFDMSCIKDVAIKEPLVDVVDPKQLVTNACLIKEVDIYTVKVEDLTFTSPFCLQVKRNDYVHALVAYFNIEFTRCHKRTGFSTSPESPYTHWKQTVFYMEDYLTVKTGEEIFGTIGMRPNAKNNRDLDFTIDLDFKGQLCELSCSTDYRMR

SMILES | inhibition
Cc1cc(C=C2C(=O)NC(=O)NC2=O)c(C)n1-c1ccncc1 | 3.52% (inactive)
COC(=O)C1=C(c2cc3ccccc3s2)C[C@@H]2CC[C@H]1N2C(=O)NCc1cccc2ccccc12 | -3.89% (inactive)
COc1ccccc1NC(=O)N1C[C@@H]2C[C@@H](C1)c1cccc(=O)n1C2 | 1.82% (inactive)
O=C1NC(=O)N(c2ccccc2)C(=O)/C1=C/c1ccc([N+](=O)[O-])s1 | 30.1% (active)
CCOC(=O)c1c(-c2ccccc2)oc2ccc(OC(=O)N(C)C)cc12 | 2.78% (inactive)
Fc1ccc(N2CCN(Cc3ccc4c(c3)OCO4)CC2)cc1 | -0.82% (inactive)
COc1cc2nc(N3CCN(C(=O)[C@@H]4CCCO4)CC3)nc(N)c2cc1OC | -2.88% (inactive)
O=C(O)COc1ccccc1/C=C1\C(=O)NC(=O)N(CCC2=CCCCC2)C1=O | 21.6% (active)
Oc1cc2c(cc1CN1CCN(c3ccccc3)CC1)OCO2 | 24.3% (active)
CC(C(=O)Nc1ccc(Cl)cc1Cl)N1CC=C(c2ccccc2)CC1 (stereo not given) | -2.84% (inactive)
COc1ccccc1N=Nc1c(O)[nH]c(=S)[nH]c1=O | -3.43% (inactive)
CC(C)c1ccc(O)c(CN2CCN(c3ccccc3)CC2)c1 | -1.49% (inactive)
CCCOC(=O)C1C2c3ccccc3C(c3ccccc32)C1C(=O)O (stereo not given) | -2.66% (inactive)
ClC(Cl)(Cl)c1ccccc1 | -1.08% (inactive)
CC(C)CN1CCN(Cc2ccccc2C(F)(F)F)CC1CCO (stereo not given) | 0.64% (inactive)
COP(=O)(NS(=O)(=O)c1ccccc1)OC | -6.51% (inactive)
CCOc1cccc(=NC2CCCCC2)c2c(C)[nH]c(C)c12 | 24.5% (active)
CC(=NCC1CCCO1)c1c(O)n(-c2ccccc2)c(=O)[nH]c1=O (stereo not given) | -2.12% (inactive)
c1ccc(N2Cc3ccccc3-n3nncc3C2)nc1 | -1.49% (inactive)
COP(=O)(OC)C(NC(=O)c1ccc(C)cc1)C(Cl)(Cl)Cl (stereo not given) | 1.17% (inactive)
CCOC(=O)C1(Cc2ccc(Cl)cc2)CCN(C(C)CCn2cccn2)CC1 (stereo not given) | -1.84% (inactive)
CCC(=NCCc1ccccc1)c1c(O)n(C2CCCCC2)c(=O)[nH]c1=O | -0.77% (inactive)
CS(=O)(=O)N1CCC2CCNC2C1 (stereo not given) | -2.72% (inactive)
CC1CNCCN1c1ccc(Cl)cc1 (stereo not given) | -2.9% (inactive)
CC(=O)C1(O)CCC2C3CCC4=C(Cl)C(=O)CCC4(C)C3CCC21C (stereo not given) | -3.26% (inactive)
CCOc1ccc(-c2cc(C)[n+](CCN(CC)CC)c(-c3ccc(OCC)cc3)c2)cc1 | 4.49% (inactive)
O=C1N=c2ccccc2=C/C1=C\c1c(O)[nH]c(=S)[nH]c1=O | 51.8% (active)
Cc1cc(N2C(=O)C3CCCN3C2c2ccc(Cl)c(Cl)c2)no1 (stereo not given) | 1.57% (inactive)

SMILES | inhibition
COc1ccc(N2C(=O)/C(=C/c3ccco3)C(=O)NC2=S)cc1 | 41.9% (active)
CCOC(=O)CC(SP1(=S)OCC2(CCCCO2)C(C2CCCCO2)O1)C(=O)OCC (stereo not given) | 55.3% (active)
COc1ccc2c(c1)NP(=S)(c1ccccc1)N2 (stereo not given) | 14.7% (inactive)
Cc1cc(N2CCNC[C@@H]2C)ccc1N1CC[C@H](O)C1 | 49.5% (active)
Cc1ccc2c(c1)=C/C(=C\c1c(O)[nH]c(=O)[nH]c1=O)C(=O)N=2 | 7.2% (inactive)
COc1ccc2c(c1)[C@@]13CCCCC1[C@@H](C2)NCC3 (stereo not given in full) | 0.98% (inactive)
Cc1ccccc1CCC[C@@H](CC1CCCCC1)CN(C)C(=O)Oc1ccccc1 | 0.94% (inactive)
COP(=O)(Sc1ccccc1)C(Cc1ccccc1)NC(=O)OCc1ccccc1 (stereo not given) | 15.9% (inactive)
CN1CCC(N(C)Cc2cccnc2)CC1 | 11.7% (inactive)
O=S(=O)(c1ccccc1)N1CCC2CCNC2C1 (stereo not given) | -4.47% (inactive)
O=C1NC(=O)N(Cc2ccco2)C(=O)/C1=C\c1ccc(-c2ccc(F)cc2)o1 | 25% (active)
Cc1cc(/C=C2/C(=O)NC(=O)N(Cc3ccco3)C2=O)c(C)n1-c1ccc(C(=O)O)cc1 | 42% (active)
O=C(N/N=C/c1c(O)n(C2CC2)c(=S)[nH]c1=O)c1ccccc1 | 3.82% (inactive)
O=C(COC(=O)Cc1ccccc1)Nc1ccc(F)cc1 | -1.27% (inactive)
CO[C@H]([C@H](C)/C=C/N(C)C=O)[C@@H](C)C(=O)CC[C@H](C)[C@H](O)[C@H](C)[C@H]1OC(=O)/C=C/C(C)=C/[C@H](O)[C@H](OC)C[C@@H]2C=CC[C@@H](C[C@H](OC)[C@@]3(CO3)[C@@H](OC)C[C@@H](OC)[C@@H]1C)O2 | 1.29% (inactive)
Cc1ccc(-n2c(C)cc(/C=C3\C(=O)NC(=O)N(C)C3=O)c2C)cc1C | 2.43% (inactive)
Cc1c(Oc2cc(NN3CCCCC3)c([N+](=O)[O-])cc2[N+](=O)[O-])cccc1[N+](=O)[O-] | 0.33% (inactive)
CCN(CC)C(=O)[C@@H]1C=C2c3cccc4[nH]c(Br)c(c34)C[C@H]2N(C)C1 | 9.48% (inactive)
Clc1ccc([C@@H]2CC3CCC2N3)cn1 (stereo not given in full) | -1.63% (inactive)
CC1C2Cn3c(nc4ccccc43)C1N(C)O2 (stereo not given) | 1% (inactive)
Brc1ccc2c(c1)CNCc1cnnn1-2 | -6.53% (inactive)
COc1cc(OC)cc(C(=O)NCCN2CCC3(CC2)C(=O)NCN3c2ccccc2)c1 | 1.49% (inactive)
COc1ccc(CCn2c(O)c(C=NC3CC3)c(=O)[nH]c2=O)cc1OC | 0.57% (inactive)
CCCCC(=O)N/N=C/c1c(O)n(CCC2=CCCCC2)c(=O)[nH]c1=O | 4.46% (inactive)
CCC(C)NC1(c2ccccc2)CCCCC1 (stereo not given) | -3.67% (inactive)
C=CCN1C(=O)NC(=O)/C(=C/c2ccc(OCC(=O)Nc3ccc(C)cc3)cc2)C1=O | 2.43% (inactive)
CC(=O)c1c(O)n(C2CCCCCC2)c(=O)[nH]c1=O | 23.2% (active)
